Laboratory results: PubChem BioAssay AID1159580 (chemical genetic matrix, 2015)
Among all 5,500 compounds or so, about 2,000 (36%) were called active. About 18% were inconclusive and are not listed. Cut-off read from the data, not from the text of the source: active = normalized growth mostly below about 0.91 (no sharp cut-off); inconclusive = no clear call, values can overlap the other calls; inactive = mostly above about 0.92. The list shows a part of the results.

Assay: chemical genetic growth profiling, strain panel (AID 1159580);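 note: tested at 20 µM; growth read once vehicle control cultures reached saturation at 30 °C; 1 = growth at the plate median or of vehicle wells; lower values mean less growth of the strain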
Conditions: S. cerevisiae deletion strains, growth OD

Measured: normalized growth

C[C@@H]1OC(O[C@H]2C(O[C@H]3CC[C@@]4(C)C(CC[C@]5(C)C4CC=C4C6CC(C)(C)CC[C@]6(C(=O)O)CC[C@]45C)[C@]3(C)CO)OC[C@H](O)[C@@H]2O)[C@H](O)[C@H](O)[C@H]1O (stereo not given in full)
active: locus YAL021C, strain ccr4, stronger effect = lower value 0.0607 | locus YAL026C, strain drs2, stronger effect = lower value 0.0592 | locus YAL030W, strain snc1, stronger effect = lower value 0.0552 | locus YBL061C, strain skt5, stronger effect = lower value 0.058 | locus YBR009C, strain hhf1, stronger effect = lower value 0.061 | locus YBR021W, strain FUR4, stronger effect = lower value 0.267 | locus YBR023C, strain chs3, stronger effect = lower value 0.0603 | locus YBR171W, strain sec66, stronger effect = lower value 0.0767 | locus YBR229C, strain ROT2, stronger effect = lower value 0.32 | locus YBR231C, strain swc5, stronger effect = lower value 0.0595 | locus YBR279W, strain paf1, stronger effect = lower value 0.0577 | locus YCL011C, strain gbp2, stronger effect = lower value 0.0544 | locus YCL016C, strain dcc1, stronger effect = lower value 0.0589 | locus YCL029C, strain bik1, stronger effect = lower value 0.0636 | locus YCL061C, strain MRC1, stronger effect = lower value 0.0604 | locus YCL069W, strain vba3, stronger effect = lower value 0.0603 | locus YCR088W, strain abp1, stronger effect = lower value 0.059 | locus YDL005C, strain med2, stronger effect = lower value 0.0706 | locus YDL035C, strain GPR1, stronger effect = lower value 0.483 | locus YDL040C, strain nat1, stronger effect = lower value 0.0557 | locus YDL074C, strain BRE1, stronger effect = lower value 0.269 | locus YDL101C, strain DUN1, stronger effect = lower value 0.44 | locus YDL185W, strain tfp1, stronger effect = lower value 0.0554 | locus YDL192W, strain arf1, stronger effect = lower value 0.0745 | locus YDR001C, strain nth1, stronger effect = lower value 0.0586 | locus YDR069C, strain doa4, stronger effect = lower value 0.0606 | locus YDR101C, strain arx1, stronger effect = lower value 0.0695 | locus YDR137W, strain rgp1, stronger effect = lower value 0.0801 | locus YDR159W, strain sac3, stronger effect = lower value 0.0844 | locus YDR162C, strain NBP2, stronger effect = lower value 0.299 | locus YDR195W, strain ref2 0.105 | locus YDR297W, strain sur2, stronger effect = lower value 0.0548 | locus YDR318W, strain mcm21, stronger effect = lower value 0.0705 | locus YDR334W, strain swr1, stronger effect = lower value 0.0629 | locus YDR335W, strain msn5, stronger effect = lower value 0.0601 | locus YDR388W, stronger effect = lower value 0.0545 | locus YDR392W, strain spt3, stronger effect = lower value 0.0915 | locus YDR502C, strain sam2, stronger effect = lower value 0.0793 | locus YEL003W, strain gim4, stronger effect = lower value 0.0528 | locus YEL037C, strain rad23, stronger effect = lower value 0.0576 | locus YEL061C, strain CIN8 (second series), stronger effect = lower value 0.0604 | locus YEL061C, strain CIN8, stronger effect = lower value 0.447 | locus YER015W, strain faa2, stronger effect = lower value 0.059 | locus YER016W, strain bim1, stronger effect = lower value 0.059 | locus YER110C, stronger effect = lower value 0.0996 | locus YER111C, strain swi4, stronger effect = lower value 0.0703 | locus YER155C, strain BEM2 (second series), stronger effect = lower value 0.0853 | locus YER155C, strain BEM2, stronger effect = lower value 0.124 | locus YER167W, strain BCK2, stronger effect = lower value 0.24 | locus YFR010W, strain ubp6, stronger effect = lower value 0.0632 | locus YGL078C, strain dbp3, stronger effect = lower value 0.056 | locus YGL086W, strain mad1, stronger effect = lower value 0.0905 | locus YGL167C, strain pmr1, stronger effect = lower value 0.0718 | locus YGL173C, strain kem1, stronger effect = lower value 0.0643 | locus YGL227W, strain vid30, stronger effect = lower value 0.0617 | locus YGL240W, strain doc1, stronger effect = lower value 0.0707 | locus YGL248W, strain PDE1, stronger effect = lower value 0.422 | locus YGL253W, strain hxk2, stronger effect = lower value 0.053 | locus YGR078C, strain PAC10, stronger effect = lower value 0.325 | locus YGR135W, strain pre9, stronger effect = lower value 0.136 | locus YGR252W, strain gcn5, stronger effect = lower value 0.157 | locus YHR013C, strain ard1, stronger effect = lower value 0.114 | locus YHR027C, strain rpn1, stronger effect = lower value 0.0611 | locus YHR030C, strain SLT2, stronger effect = lower value 0.103 | locus YHR079C, strain IRE1 (second series), stronger effect = lower value 0.0576 | locus YHR094C, strain hxt1, stronger effect = lower value 0.0605 | locus YHR129C, strain ARP1, stronger effect = lower value 0.202 | locus YHR142W, strain chs7, stronger effect = lower value 0.0688 | locus YHR200W, strain rpn10, stronger effect = lower value 0.0676 | locus YIL066C, strain RNR3, stronger effect = lower value 0.457 | locus YIL073C, strain SPO22, stronger effect = lower value 0.285 | locus YIL125W, strain kgd1, stronger effect = lower value 0.0561 | locus YIR030C, strain dcg1, stronger effect = lower value 0.0652 | locus YJL092W, strain hpr5, stronger effect = lower value 0.0579 | locus YJL095W, strain BCK1 (second series), stronger effect = lower value 0.0567 | locus YJL095W, strain BCK1, stronger effect = lower value 0.143 | locus YJL115W, strain asf1, stronger effect = lower value 0.069 | locus YJL129C, strain trk1, stronger effect = lower value 0.0793 | locus YJL134W, strain LCB3, stronger effect = lower value 0.187 | locus YJL154C, strain vps35, stronger effect = lower value 0.0589 | locus YJL164C, strain tpk1, stronger effect = lower value 0.0589 | locus YJL166W, strain qcr8, stronger effect = lower value 0.0599 | locus YJL168C, strain set2, stronger effect = lower value 0.0664 | locus YJL187C, strain SWE1 (second series), stronger effect = lower value 0.48 | locus YJL187C, strain SWE1, stronger effect = lower value 0.0554 | locus YJR043C, strain POL32, stronger effect = lower value 0.42 | locus YKL009W, strain mrt4, stronger effect = lower value 0.0928 | locus YKL068W, stronger effect = lower value 0.0555 | locus YKL085W, strain MDH1 (second series), stronger effect = lower value 0.0602 | locus YKL085W, strain MDH1, stronger effect = lower value 0.0602 | locus YKL160W, strain elf1, stronger effect = lower value 0.0617 | locus YKR001C, strain vps1, stronger effect = lower value 0.0888 | locus YKR026C, strain gcn3, stronger effect = lower value 0.0618 | locus YKR091W, strain srl3, stronger effect = lower value 0.0568 | locus YLL001W, strain dnm1, stronger effect = lower value 0.0585 | locus YLL026W, stronger effect = lower value 0.0562 | locus YLL041C, strain sdh2, stronger effect = lower value 0.0555 | locus YLR027C, strain aat2, stronger effect = lower value 0.0549 | locus YLR039C, strain RIC1, stronger effect = lower value 0.135 | locus YLR058C, strain SHM2, stronger effect = lower value 0.414 | locus YLR102C, strain apc9, stronger effect = lower value 0.0668 | locus YLR221C, strain rsa3, stronger effect = lower value 0.0578 | locus YLR258W, strain gsy2, stronger effect = lower value 0.0581 | locus YLR262C, strain YPT6 (second series), stronger effect = lower value 0.0763 | locus YLR262C, strain YPT6, stronger effect = lower value 0.153 | locus YLR268W, strain sec22, stronger effect = lower value 0.0705 | locus YLR320W, strain mms22, stronger effect = lower value 0.0834 | locus YLR330W, strain CHS5, stronger effect = lower value 0.213 | locus YLR342W, strain FKS1 (second series), stronger effect = lower value 0.286 | locus YLR342W, strain FKS1, stronger effect = lower value 0.0611 | locus YLR357W, strain rsc2, stronger effect = lower value 0.11 | locus YLR370C, strain arc18, stronger effect = lower value 0.0593 | locus YLR371W, strain rom2, stronger effect = lower value 0.0622 | locus YLR384C, strain iki3, stronger effect = lower value 0.0588 | locus YLR418C, strain cdc73, stronger effect = lower value 0.114 | locus YML016C, strain PPZ1, stronger effect = lower value 0.214 | locus YML032C, strain rad52, stronger effect = lower value 0.0701 | locus YML120C, strain ndi1, stronger effect = lower value 0.0572 | locus YML124C, strain tub3, stronger effect = lower value 0.0681 | locus YMR058W, strain fet3, stronger effect = lower value 0.0577 | locus YMR078C, strain ctf18, stronger effect = lower value 0.0754 | locus YMR125W, strain sto1, stronger effect = lower value 0.0713 | locus YMR129W, stronger effect = lower value 0.0556 | locus YMR205C, strain PFK2, stronger effect = lower value 0.0864 | locus YMR223W, strain ubp8, stronger effect = lower value 0.0761 | locus YMR231W, strain pep5, stronger effect = lower value 0.0636 | locus YMR263W, strain SAP30, stronger effect = lower value 0.185 | locus YMR307W, strain GAS1, stronger effect = lower value 0.117 | locus YNL067W, strain RPL9B, stronger effect = lower value 0.471 | locus YNL071W, strain lat1, stronger effect = lower value 0.0594 | locus YNL128W, strain TEP1, stronger effect = lower value 0.401 | locus YNL209W, strain ssb2, stronger effect = lower value 0.0578 | locus YNL233W, strain BNI4, stronger effect = lower value 0.167 | locus YNL248C, strain rpa49, stronger effect = lower value 0.0674 | locus YNL250W, strain rad50, stronger effect = lower value 0.0622 | locus YNL271C, strain bni1, stronger effect = lower value 0.058 | locus YNL298W, strain CLA4, stronger effect = lower value 0.0574 | locus YNL307C, strain MCK1, stronger effect = lower value 0.0651 | locus YNL322C, strain KRE1 (second series), stronger effect = lower value 0.0635 | locus YNR049C, strain mso1, stronger effect = lower value 0.0575 | locus YNR052C, strain pop2, stronger effect = lower value 0.0612 | locus YOL147C, strain pex11, stronger effect = lower value 0.0641 | locus YOR001W, strain rrp6, stronger effect = lower value 0.0642 | locus YOR061W, strain CKA2, stronger effect = lower value 0.723 | locus YOR069W, strain VPS5, stronger effect = lower value 0.193 | locus YOR070C, strain gyp1, stronger effect = lower value 0.0577 | locus YOR080W, strain dia2, stronger effect = lower value 0.0631 | locus YOR083W, strain WHI5, stronger effect = lower value 0.0595 | locus YOR106W, strain vam3, stronger effect = lower value 0.0596 | locus YOR136W, strain idh2, stronger effect = lower value 0.0808 | locus YOR144C, strain elg1, stronger effect = lower value 0.0575 | locus YOR184W, strain ser1, stronger effect = lower value 0.0762 | locus YOR265W, strain rbl2, stronger effect = lower value 0.0556 | locus YOR270C, strain vph1, stronger effect = lower value 0.0934 | locus YOR290C, strain snf2, stronger effect = lower value 0.0761 | locus YOR316C, strain cot1, stronger effect = lower value 0.0649 | locus YPL051W, strain arl3, stronger effect = lower value 0.0588 | locus YPL078C, strain atp4, stronger effect = lower value 0.0628 | locus YPL106C, strain sse1, stronger effect = lower value 0.0896 | locus YPL240C, strain hsp82, stronger effect = lower value 0.0548 | locus YPR119W, strain clb2, stronger effect = lower value 0.0662 | locus YPR141C, strain kar3, stronger effect = lower value 0.0612 | locus YPR163C, strain tif3, stronger effect = lower value 0.0699 | locus YPR167C, strain met16, stronger effect = lower value 0.0649 | strain wtn01, stronger effect = lower value 0.0783
